In PubChem BioAssay (NCI) one finds growth data, which are given here for 26 compounds.

This is part of a sample that, as a whole, favours compounds with a hit. Of some 83,000 tested, about 20% had one in any assay.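 Growth was measured after 48 h exposure to one concentration of compound in 96-well plates. Values under 10 count as active.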 Active and inactive are the calls of the source.

For this experiment, the system named is HL-60(TB) leukemia. The experiment in a line: NCI-60 one-dose screen, 48 h (100 = growth as untreated, 0 = no growth, -100 = all killed). As to conditions: 10 µM unless noted.
As for `COc1ccc2c(c1)C(=O)/C(=C/c1ccc(OCC(=O)c3ccc(Cl)cc3)cc1)O2`, the growth was 70.2% (inactive). In the case of `CCCCCCN(CCCCCC)CCC(=O)Nc1ccc(S(=O)(=O)c2ccc(NC(=O)CCN(CCCCCC)CCCCCC)cc2)cc1`, the growth was 80% (inactive). Regarding `CC(C)=CCCC(C)C1=C(O)C(=O)C(C)=CC1=O` (stereo unspecified), the growth is -47.1% (active). Turning to `CCOC(=O)c1cc(C(=O)c2cc(OC)c(OC)c(OC)c2)n2c1ccc1ccccc12`, the growth is -12.9% (active).

As for `CN(C)C(=S)N(C)C`, the growth was 86.6% (inactive). As for `O=C1COCCN1c1ccc(NCc2cn(Cc3ccccc3)c3ccccc23)cc1`, the growth was 99.1% (inactive).

As to `COc1cc(CC(=O)c2ccc(O)c(OC)c2)ccc1O`, the growth was 87% (inactive). The result for `CCN(CC)c1ccc(/C=N/NC(=O)Cc2ccc(Nc3ccnc(C(F)(F)F)c3)cc2)c(O)c1` reads 0.765% (active). In the case of `COc1cccc(-c2nn(-c3ccccc3)cc2-c2ccnc(NCCCNS(=O)(=O)c3ccccc3)c2)c1`, the growth is 16% (inactive).

On to `S=C(Nc1ccccc1)c1ccccn1`, for which the growth was 107% (inactive). On to `COc1cccc(C(=O)NNc2nc(Cl)nc(Cl)n2)c1`, for which the growth is 96.2% (inactive). Take `COc1ccc([C@H]2c3cc(OC)c(OC)cc3C=C(C=O)C2CO)cc1OC` (stereo partly specified): the growth is -13.9% (active). Regarding `O=[N+]([O-])c1ccc(N=Nc2ccccc2)cc1`, the growth was 67.1% (inactive). As to `COCCOCCOCCOCCOc1ccc2c(c1)C(=O)c1nc3ncccc3c(=O)n1-2`, the growth is -64.6% (active). As for `Clc1nc(Oc2ccccc2)nc(-c2cn(-c3ccccc3)c3ccccc23)n1`, the growth was 63.2% (inactive). The result for `C[C@@H](NC(=O)c1ncnc(N)c1Cl)c1ncc(C(=O)Nc2cc(C(F)(F)F)c(Cl)cn2)s1` reads 35.4% (inactive); that for `Cc1cc(N2CCCCC2)nc(N2CCN(CC(=O)Nc3ccc4c(ccn4Cc4ccccc4)c3)CC2)n1`, 42.8% (inactive). Take `Cn1c(NCCc2ccc(O)c(O)c2)nc2c1c(=O)n(Cc1ccc(Cl)cc1)c(=O)n2C`: the growth is 13.2% (inactive). For the compound `Cn1ccnc1C(=O)/C=C/c1ccc(CC(=O)Nc2ccc(Br)cc2)cc1`, the growth is 0.748% (active).

As for `Cc1nnc(Nc2ccc(NC(=O)Nc3ccc(Cl)cc3)cc2)c2ccccc12`, the growth is -34.8% (active). In the case of `OCCOCC(F)(F)F`, the growth was -0.411% (active). For the compound `CC(C)CSc1nc(NN)c(C#N)c(-c2ccc(F)cc2)n1`, the growth was 94.4% (inactive). Take `C#CCNC(=O)c1cccc2c1cc(C)n2-c1nc2c(c(NCc3ccccc3)n1)CCCC2`: the growth is 0.47% (active). As to `Cc1cc(C(C)(C)C)cc(C)c1CC1=NCCN1`, the growth was 102% (inactive).

As for `N=C1CCC(=N)c2c1c(O)c1ccccc1c2O`, the growth was 129% (inactive). For the compound `CC(=O)c1cc2c(o1)C(=O)c1ccccc1C2=O`, the growth is -36.5% (active).
